The values that follow come from PubChem BioAssay (NCI).

The panel holds about 83,000 compounds, 20% with a hit somewhere; the sample as a whole holds those more often.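 Step 1: grow cells in 96-well plates. Step 2: add test compound at a single concentration. Step 3: incubate 48 h. Step 4: record percent growth.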 Unmarked numbers belong to inactive results. The source made the active and inactive calls. How the source made its calls: active means growth percent below 10; inactive means the rest.

Among the test systems are HCT-15 colon; HT29 colon; SNB-75 CNS; SNB-19 CNS; U251 CNS; SK-MEL-5 melanoma; UACC-62 melanoma; LOX IMVI melanoma; SK-MEL-28 melanoma; SK-MEL-2 melanoma; EKVX NSCLC; SN12C renal; UO-31 renal; TK-10 renal; ACHN renal; CAKI-1 renal; A498 renal; CCRF-CEM leukemia; MOLT-4 leukemia; PC-3 prostate.
What all share (test): NCI-60 one-dose screen, 48 h (100 = growth as untreated, 0 = no growth, -100 = all killed)
Holding throughout (conditions): 10 µM unless noted

As to `COc1ccc(-c2nn(Cc3ccccc3)c3c2-c2oncc2CC3)cc1OC`, the growth in the assay on HCT-15 colon was 93.4%; with HT29 colon, 108%; in the assay on SNB-75 CNS, 105%; with SNB-19 CNS it was 104%; with U251 CNS, 93.1%; with SK-MEL-5 melanoma it was 102%. Moreover, the growth in the assay on UACC-62 melanoma was 86.8%; with LOX IMVI melanoma, 86.2%; in the assay with SK-MEL-28 melanoma, 105%; in the assay with SK-MEL-2 melanoma, 125%; in the assay with EKVX NSCLC it was 67%; in the assay with SN12C renal it was 85.8%. Moreover, the growth in the assay with UO-31 renal is 75%; in the assay on TK-10 renal it was 84.1%; with ACHN renal, 90.9%; in the assay with CAKI-1 renal, 81.8%; in the assay with A498 renal, 57.4%; with CCRF-CEM leukemia, 98.3%. Also, in the assay on MOLT-4 leukemia, the growth was 67.2%.

On to `Cc1cccc(C)c1-c1cc(Cc2ccc(Cl)cc2)c(=O)[nH]n1`, for which the growth in the assay on HCT-15 colon is 107%; with HT29 colon it was 105%; in the assay on SNB-75 CNS, 90.5%; with SNB-19 CNS it was 80.9%; with U251 CNS, 101%; with PC-3 prostate, 97.2%. Moreover, the growth in the assay on SK-MEL-5 melanoma is 98.8%; in the assay on LOX IMVI melanoma it was 93.4%; in the assay with SK-MEL-28 melanoma, 108%; in the assay on SK-MEL-2 melanoma it was 114%; in the assay on EKVX NSCLC, 92.8%; in the assay with UO-31 renal it was 52.5%. Moreover, the growth in the assay with TK-10 renal is 114%; in the assay on ACHN renal it was 112%; in the assay with CAKI-1 renal, 146%; with A498 renal, 104%; in the assay with MOLT-4 leukemia it was 74.3%.

`CCN(CC)CCOC(COc1cc(C)cc(C)c1)COc1cc(C)cc(C)c1`: the growth in the assay with HCT-15 colon was 34.5%; in the assay on HT29 colon, 10.3%; in the assay with SNB-75 CNS it was 61.4%; in the assay with SNB-19 CNS, 47.5%; with U251 CNS it was 32.5%; in the assay with PC-3 prostate, 33.6%. Also, the growth in the assay on SK-MEL-5 melanoma was -88.5% (active); in the assay with LOX IMVI melanoma, -12% (active); in the assay on SK-MEL-28 melanoma it was 39.6%; in the assay on SK-MEL-2 melanoma it was 86.7%; in the assay on SN12C renal, 28.8%; in the assay with UO-31 renal, 31.6%. Besides, the growth with TK-10 renal was 48%; in the assay on ACHN renal, 46.2%; in the assay with CAKI-1 renal it was 40.1%; in the assay on A498 renal, 28.4%; in the assay on CCRF-CEM leukemia it was 14.5%; with MOLT-4 leukemia it was 13.5%.

On to `CCCN=C(N)c1ccc(NC(=O)c2ccc(C(=O)Nc3ccc(C(N)=NCCC)cc3)cc2)cc1`, for which the growth was 99.7% with HCT-15 colon; 102% in the assay with HT29 colon; 78.1% with SNB-75 CNS; 105% in the assay on SNB-19 CNS; 107% with U251 CNS; 27.2% in the assay with SK-MEL-5 melanoma. Also, the growth is 90.2% in the assay with UACC-62 melanoma; 108% in the assay with LOX IMVI melanoma; 110% in the assay on SK-MEL-28 melanoma; 97.2% in the assay with SK-MEL-2 melanoma; 96.1% in the assay with EKVX NSCLC; 93.1% in the assay with SN12C renal. Also, the growth in the assay with UO-31 renal was 79.8%; in the assay with TK-10 renal it was 99%; in the assay on ACHN renal, 91.8%; in the assay on CAKI-1 renal, 95%; in the assay on CCRF-CEM leukemia it was 108%; in the assay on MOLT-4 leukemia it was 78.2%.

On to `CCN(CCNc1cc(OC)cc2cccnc12)CCc1ccccc1`, for which the growth is 73.1% with HCT-15 colon; 70% in the assay on HT29 colon; 83.7% with SNB-75 CNS; 98.1% in the assay on SNB-19 CNS; 101% with U251 CNS; 87.5% in the assay with PC-3 prostate. For the same molecule, the growth is 95.3% with SK-MEL-5 melanoma; 102% in the assay with SK-MEL-28 melanoma; 101% in the assay on SK-MEL-2 melanoma; 91.2% in the assay with EKVX NSCLC; 91.3% with SN12C renal; 70.8% with UO-31 renal. Also, the growth was 101% in the assay with TK-10 renal; 84.1% in the assay with ACHN renal; 84.7% in the assay on CAKI-1 renal; 92.2% in the assay with A498 renal; 73.7% with CCRF-CEM leukemia.

Take `CC(=O)c1c(-c2ccc(OC(F)(F)F)cc2)nc2ccccn12`: the growth in the assay with HCT-15 colon was 94.9%; with HT29 colon it was 74.2%; in the assay on SNB-75 CNS, 91.9%; in the assay on SNB-19 CNS it was 99.1%; in the assay on U251 CNS it was 89.8%; in the assay on SK-MEL-5 melanoma it was 96.6%. Further, the growth is 105% in the assay on UACC-62 melanoma; 91.6% in the assay with LOX IMVI melanoma; 90% with SK-MEL-28 melanoma; 81.5% in the assay on SK-MEL-2 melanoma; 96% with EKVX NSCLC; 103% in the assay with SN12C renal. For the same molecule, the growth in the assay on UO-31 renal was 81.6%; in the assay with CAKI-1 renal it was 92.4%; in the assay on CCRF-CEM leukemia, 109%; in the assay on MOLT-4 leukemia it was 118%.

For `COc1cc(C2CC(c3cccc(Nc4ccncc4)c3)=NN2c2ccc(Cl)cc2)cc(OC)c1OC` (stereo unspecified), the growth was -36.4% (active) with HCT-15 colon; -30.3% (active) with HT29 colon; 26.1% in the assay with SNB-75 CNS; 57.9% with SNB-19 CNS; -53.2% (active) in the assay with U251 CNS; -50.7% (active) in the assay with SK-MEL-5 melanoma. The growth with UACC-62 melanoma is 91.1%; with LOX IMVI melanoma it was -88.8% (active); in the assay with SK-MEL-28 melanoma, -83.2% (active); in the assay with SK-MEL-2 melanoma, 55.8%; with SN12C renal, 54.7%; in the assay with UO-31 renal it was 42.4%. In addition, the growth is 68.4% in the assay with TK-10 renal; -62.1% (active) in the assay on ACHN renal; 19.2% with CAKI-1 renal; 64.1% with A498 renal; -9.68% (active) with CCRF-CEM leukemia; -17.3% (active) with MOLT-4 leukemia.

As to `Clc1ccc(N2N=C(c3cccc(Nc4ccncc4)c3)CC2c2ccccc2)cc1` (stereo unspecified), the growth in the assay with HCT-15 colon was 103%; with HT29 colon, 80.7%; with SNB-75 CNS it was 65%; in the assay with U251 CNS it was 90.4%; in the assay on PC-3 prostate it was 84.9%; in the assay with SK-MEL-5 melanoma, 94%. The growth was 96.9% with UACC-62 melanoma; 86.8% in the assay on LOX IMVI melanoma; 90.4% in the assay on SK-MEL-28 melanoma; 107% in the assay on SK-MEL-2 melanoma; 86.1% in the assay with SN12C renal; 83.1% with UO-31 renal. Further, the growth was 106% with TK-10 renal; 94.9% in the assay on ACHN renal; 76.2% in the assay with CAKI-1 renal; 84.5% in the assay with A498 renal; 96.3% in the assay with CCRF-CEM leukemia; 89.4% in the assay on MOLT-4 leukemia.
